# According to PubChem BioAssay (Tox21):
# Records with an inconclusive call do not appear. A number with no mark means an inactive call. The source made the active and inactive calls. The call rests on the fitted dose curve; in most records, active means well fitted activation curve with a large enough effect in the signal ratio in the repeat runs (not every such curve was filed as active); inconclusive means weak or mixed curves, or effect the other way; inactive means no such curve, though single readings can be large or run the other way; the % refers to the signal ratio.
# Assay: qHTS assay for small molecule agonists of the antioxidant response element (ARE) signaling pathway (AID 743202)
# Settings: HepG2 ARE-bla reporter, beta-lactamase FRET, 16 h; series mostly up to 73.3 µM; activation: at the top concentration
# Excerpt: U.S. Tox21 Program National Center for Advancing Translational Sciences [NCATS] NIH Chemical Genomics Center [NCGC] U.S. Environmental Protection Agency [EPA] National Institutes of Environmental Health Sciences [NIEHS] National Toxicology Program [NTP] U.S. Food and Drug Administration [FDA] Tox21 Assay Overview: Oxidative stress has been implicated in the pathogenesis of a variety of diseases ranging from cancer to neurodegeneration. The antioxidant response element (ARE) signaling pathway plays an important role in the amelioration of oxidative stress. The CellSensor ARE-bla HepG2 cell line (Invitrogen) can be used for analyzing the Nrf2/antioxidant response signaling pathway. Nrf2 (NF-E2-related factor 2) and Nrf1 are transcription factors that bind to AREs and activate these genes. The CellSensor ARE-bla Hep G2 cell line contains a beta-lactamase reporter gene under control of the Antioxidant Response Element (ARE) stably integrated into HepG2 cells. The activation of the report gene under culture conditions can be detected by fluorescence intensity. This cell line has been used to screen the Tox21 10K compound library to identify agonists that induce oxidative stress.
# Tox21 Assay Protocol Summary: The ARE-bla cells were dispensed at 2,000 cells/5 ul/well in 1536-well black wall/clear bottom plates using a Multidrop dispenser. After the assay plates were incubated at a 37 C/5% CO2 incubator for 5 hours, 23 nL of compounds dissolved in DMSO, positive controls or DMSO only was transferred to the assay plate by a pin tool. The plates were incubated at 37 C for 16 hours. After 1 uL of LiveBLAzer B/G FRET substrate was added using a Flying Reagent Dispenser, the plates were incubated at room temperature for 2 hours, and fluorescence intensity was measured by an Envision plate reader.
# On the % scale 0 is the no-effect control and ±100 the full control effect; potency means the concentration at half of the fitted maximal effect.
SMILES,activation,Potency
COC(=O)C1CC(=O)C(C(=O)OC)CC1=O (stereo not given),-4.53% [at 8.36 µM],–
Cc1[nH]cnc1-c1ccc(Cl)cc1,1.77%,–
CC(C)NCC(O)COc1cccc2[nH]ccc12 (stereo not given),-10%,–
Cc1ccccc1OCC(O)CO (stereo not given),1.97%,–
COc1cc2c(cc1OC)[C@@H]1CC(=O)[C@@H](CC(C)C)CN1CC2,4.69%,–
NS(=O)(=O)c1cc2c(cc1Cl)CN(C1CCCCC1)C2=O,10.2%,–
CC(C)(C)c1cc(CCC(=O)NN)cc(C(C)(C)C)c1O,-1.59%,–
CC(C(=O)O)c1ccc2c(c1)CC(=O)c1ccccc1S2 (stereo not given),3.84%,–
O=C1CC(c2ccc(Cl)cc2)CC(=O)N1,-8.3%,–
C=C1CC/C=C(\C)CC[C@@H]2[C@@H]1CC2(C)C,-4.53%,–
C[C@H](N)[C@H](O)c1cccc(O)c1,13.2%,–
CC(=O)c1sc(C)nc1C,-7%,–
O=C1c2ccccc2C(=O)C1c1ccccc1,9.9%,–
CCC(C)NC(N)=O (stereo not given),-4.48%,–
Nc1cccc(O)c1,16.7% [at 94.8 µM],–
CC(=O)NCCCCCC(=O)O,-8.34%,–
CC1(C)S[C@@H]2[C@H](N=CN3CCCCCC3)C(=O)N2[C@H]1C(=O)O,-0.991%,–
CNS(=O)(=O)CCc1ccc2[nH]cc(C3CCN(C)CC3)c2c1,-6.18%,–
CC(C)C(=O)OCc1cccc(OC(=O)[C@@H]2N3C(=O)[C@@H](NC(=O)Cc4ccccc4)[C@H]3SC2(C)C)c1,-8.83%,–
O=Cc1ccc(Cl)c(Cl)c1,16.6% [at 94.8 µM],–

SMILES,activation,Potency
O=S(=O)(O)c1cc(O)c2ccc(Nc3ccccc3)cc2c1,-2.46%,–
COc1ccc2nc(SCc3ncc(C)c(OC)c3C)[nH]c2c1,10.1%,–
O=C(Nc1ccc(Cl)c(Cl)c1)C1CC1,–,15 µM (active)
Cc1cc2cc3c(C)cc(=O)oc3c(C)c2o1,-1.2%,–
CCCOC(=O)C(C)O (stereo not given),0.529% [at 94.8 µM],–
Cc1nc2n(c(=O)c1CCN1CCC(c3noc4cc(F)ccc34)CC1)CCC[C@H]2O,5.36% [at 34.3 µM],–
CCCN1C[C@H](CSC)C[C@@H]2c3cccc4[nH]cc(c34)C[C@H]21,9.41%,–
N[C@@H](CCC(=O)N[C@@H](CS)C(=O)NCC(=O)O)C(=O)O,-12.6% [at 34.3 µM],–
CCOc1cc(NC(C)=O)ccc1C(=O)OC,-5.02%,–
CC(=O)OC(C)OC(=O)C(C)c1ccc(-c2ccccc2)c(F)c1 (stereo not given),-4.71%,–
NS(=O)(=O)c1ccc(NC(=O)CCC(=O)O)cc1,-3.73%,–
CCCCC(CC)COCCO (stereo not given),-11.8%,–
CC(C)CCCCOC(=O)c1ccccc1C(=O)OCCCCC(C)C,0.326%,–
O=C(O)c1ccc(Cl)cc1Cl,-2.71% [at 94.8 µM],–
Oc1ccccc1-c1nnco1,-10.2%,–
CC(C)C(=O)OCCc1ccccc1,-6.62%,–
CCCC(=O)C(C)=O,-3.67%,–
C=C(C)C(=O)OCCOP(=O)(O)OCCOC(=O)C(=C)C,11.2%,–
C[C@@H](O)[C@H]1C(=O)N2C(C(=O)O)=C(SCCN=CN)C[C@H]12,-4.53%,–
C=C(C)C1CCC(C)(O)CC1 (stereo not given),4.77%,–
